HEK293 viab: cell viability loss counter-screen. HEK-293-SNCA-luc viability, GF-AFC fluorescence, 24 h. Potency, µM (titrated, usually from 57.1 µM), for inactives: top-dose activity change, negative = cytotoxicity, most hits filed as cytotoxic. 150,000 compounds, 0.12% hits. AID 1671193;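 note: potency is the fitted concentration of half-maximal effect; 0% = DMSO-treated cells and -100% = medium-only wells without cells; nearly all actives have a fitted effect of over 30% in size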
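Cytotoxicity counterscreen: after 24 h compound treatment of genome-edited SNCA-luciferase HEK-293 cells, live-cell protease substrate GF-AFC read by fluorescence after 30 min; activity scaled between DMSO (0%) and medium-only (-100%), curves Hill-fitted.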
GPT2 inh: blocks human glutamate pyruvate transaminase 2; Q8TD30; Recombinant GPT2, coupled pyruvate oxidase/HRP Amplex Red fluorescence; Potency, µM (series often up to 57.7 µM), for the others: top-dose activity change, negative = inhibition, most hits filed as inhibitors; 100,000 compounds, 0.25% hits; note: potency is the fitted concentration of half-maximal effect; nearly all actives have a fitted effect of over 60% in size
Target sequence (Q8TD30 whole entry, looked up): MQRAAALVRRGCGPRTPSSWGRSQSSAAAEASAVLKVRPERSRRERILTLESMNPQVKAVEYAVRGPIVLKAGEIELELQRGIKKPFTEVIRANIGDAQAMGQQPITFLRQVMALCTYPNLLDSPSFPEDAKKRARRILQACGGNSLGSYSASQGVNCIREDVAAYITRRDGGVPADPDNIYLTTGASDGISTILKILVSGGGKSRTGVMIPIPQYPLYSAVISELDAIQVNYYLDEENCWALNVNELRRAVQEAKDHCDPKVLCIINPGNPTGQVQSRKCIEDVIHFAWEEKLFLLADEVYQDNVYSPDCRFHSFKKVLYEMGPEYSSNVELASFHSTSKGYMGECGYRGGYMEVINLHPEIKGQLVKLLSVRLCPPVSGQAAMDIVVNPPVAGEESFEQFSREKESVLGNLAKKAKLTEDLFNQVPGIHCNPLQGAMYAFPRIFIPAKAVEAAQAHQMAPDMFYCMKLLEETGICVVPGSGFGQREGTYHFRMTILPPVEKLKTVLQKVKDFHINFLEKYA
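Fluorescence read-out: pyruvate from GPT2 turnover coupled to pyruvate oxidase, HRP and Amplex Red (0.2mM ThPP, 0.2U/mL PO and HRP, 50uM Amplex final). Substrates 250uM a-KG, 2mM L-alanine; enzyme 10ng/uL; 30 min RT.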
IP6K1 inhibitor: IP6K1 kinase inhibition | 140,000 compounds, 0.81% hits | activity change, % (series mostly up to about 58 µM) | IP6K1 kinase, ADP-Glo luminescence, 2 h; stronger effect = lower value; in the data active = activity change below about -25%
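ADP-Glo luminescence measures ADP made by human IP6K1 during a 2 h RT reaction with ATP/IP6 (mix at 1.3 mM/130 uM); top library doses 57.5 and 19.1 uM final.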
SNCA expr inh: SNCA gene expression inhibition; Potency, µM (doses to about 57.2 µM), for the others: at the highest dose activity change, negative = inhibition, hits mostly inhibitors; 140,000 compounds, 0.17% hits; HEK-293 SNCA-luciferase knock-in, luminescence, 24 h;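 note: potency is the fitted concentration of half-maximal effect; plate controls were DMSO cells for no effect and cell-free wells for full effect; nearly all actives have a fitted effect of over 45% in size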
IP6K1 conf: confirmation of human IP6K1 inhibitors; shares compounds with IP6K1 inhibitor; recombinant IP6K1 kinase, ADP-Glo luminescence, 2 h; Potency, µM (highest dose often 49 µM), inactives show top-dose activity change, negative = inhibition, actives largely listed as inhibitors; 1,200 compounds, 13% hits; AID 1645852; note: potency is the fitted concentration of half-maximal effect; nearly all actives have a fitted effect of over 65% in size
The depositor's hits bear a star; i = inactive; ? = inconclusive; · = not tested or not shown; ! = not confirmed by another sample; [ ] = dose if it differs, or a comment. Most compounds without a hit are left out; they make up all but 1.1% or so of the library. Unless noted, calls come from the whole dose curve; as a rule, active = well fitted curve in the direction sought with a large enough effect; inconclusive = small, poorly fitted or top-dose-only effect, or another doubt; inactive = no such curve, though single readings can be large; an effect the other way counts as inactive or inconclusive. Unless noted, % is set by controls: 0 for no effect and ±100 for the full control effect.

SMILES	HEK293 viab	GPT2 inh	IP6K1 inhibitor	SNCA expr inh	IP6K1 conf
COc1ccc(-c2ccc(C(=O)N3CCCC3)c(Cl)c2)nn1	·	·	-69.1*	·	?
CC(C)CCC1=NC2(CCN(C(=O)CCN3CCCCC3=O)CC2)C(=O)N1	-2.7%	-7.6%[11.5 µM]	-34.6*	-6.3%	-13.8%
CCOC(=O)c1oc2c(c1C)-c1nn(Cc3ccc(Cl)cc3)cc1CC2	8.8%	·	-38.4*	4.0%	?
CCOc1ccc(Cn2c(CNS(=O)(=O)c3ccc(Cl)s3)nc3cccnc32)cc1	0.6%	·	-28.1*	?	?
Fc1ccc(-c2noc(-c3nnn4c3COC(c3ccc(F)cc3)C4)n2)cc1 (stereo not given)	-1.8%	i	5.6	11.3%	·
Cc1nnc2ccc(N3CCCC(NC(=O)c4ccccc4F)C3)nn12 (stereo not given)	·	·	0.3	·	·
Cn1ncc2c(C(=O)NCc3cccs3)cc(-c3ccc(Cl)cc3Cl)nc21	-18.0%	i	4.1	-1.8%	·
Cc1ccc(C)c(N2CCN(c3nc4c(S(=O)(=O)c5ccccc5)nnn4c4ccc(Cl)cc34)CC2)c1	-4.4%	·	12.1	15.2%	·
Cc1cccc(CNC(=O)c2csc(N3CCN(c4ccccc4)CC3)n2)c1	-19.4%	-4.2%	1.9	-9.9%	·
FC(F)(F)c1ccccc1-c1nc(NCc2ccc(Cl)cc2)c2ccccc2n1	·	·	·	·	-1.7%
Fc1ccc(C2Cn3nnc(-c4nc(-c5ccc6c(c5)OCO6)no4)c3CO2)cc1 (stereo not given)	7.6%	3.9%	-27.8*	1.3%	-15.7%
Cc1cccc(-c2nnc(SCCC(=O)O)o2)c1	14.0%	·	-37.3*	?	?
Cc1ccccc1C(=O)N1CCCC(N2C(=O)c3c(c(C)nn3-c3ccccc3)C2C(C)C)C1 (stereo not given)	·	·	9.0	·	·
CCOC(=O)C1CCN(c2c(C(=O)c3ccc(OCC)cc3)cnc3ccc(OC)cc23)CC1	?	·	-33.2*	?	-3.3%
Cc1ccc(S(=O)(=O)n2nc(C)c(S(=O)(=O)N3CCCCCC3)c2C)cc1C	-1.2%	·	-26.9*	24.6%	3.8%
NC(=O)Cc1c[nH]c2ncc(-c3ccccc3C(F)(F)F)cc12	-10.0%[87.6 µM]	-17.0%[88.5 µM]	-34.0*	-10.6%[87.6 µM]	?
O=C(NCCc1ccccc1)c1ccc2nc(N3CCCCC3)sc2c1	13.8%	·	-30.8*	181.1%	-17.7%
C[C@]12CC[C@H](O)CC1=CCC1C2CC[C@]2(C)C(n3cnc4ccccc43)=CCC12 (stereo not given in full)	-0.8%	i	-25.8*	-0.9%	?
CCCc1nnc(NC(=O)c2nc(S(=O)(=O)Cc3ccc(C)cc3)ncc2Cl)s1	28.2µM*	·	-33.3*	5.01µM*	?
Cc1ccc(CNC(=O)c2nc(SCc3ccc(C)cc3)ncc2Cl)cc1	8.8%	·	-6.5	?	·
C=CC(=O)Nc1cccc(Oc2nc(Nc3ccc(N4CCN(C)CC4)cc3OC)ncc2Cl)c1	?	?	-4.1	-3.8%	·
COc1cc(F)ccc1-c1cc(C(=O)NCc2c(C)cc(C)[nH]c2=O)c2c(c1)N(C(C)C)CCO2	-15.7%	?	-27.0*	-29.8%	-4.9%
Cc1ccc(-c2cccc(CN3CCCC3C(=O)NC3CCCC3)c2)cc1Cl (stereo not given)	·	·	2.8	·	·
CC1=CC(=O)c2ccccc2C1=O	0.2%	?	11.7	-9.6%	·
CNc1nc(Nc2ccc(C(=O)N3CCOCC3)cc2OC)ncc1Cl	1.9%	1.8%	-20.7	61.8%	·
SMILES	HEK293 viab	GPT2 inh	IP6K1 inhibitor	SNCA expr inh	IP6K1 conf
CC1=C(C(=O)NC23CC4CC(CC(C4)C2)C3)C(c2cccnc2)NC(=O)N1 (stereo not given)	1.1%	-0.9%	-5.8	13.4%	·
COc1ccc(S(=O)(=O)N2CCC3(CC2)CC(N2CCOCC2)CCO3)cc1 (stereo not given)	-8.0%	1.2%	-25.7*	-24.7%	-16.1%
Cc1nn(-c2ccccc2)c2c1C(C1CC1)N(CC1CN(C(=O)c3cccc(Cl)c3)C1)C2=O (stereo not given)	·	·	8.2	·	·
COc1ccccc1-c1nc2c(c(SCc3cc(C)ccc3C)n1)Cc1c(CO)cnc(C)c1O2	-15.7%	·	-27.2*	-23.1%	-3.6%
COc1ccc(-c2ccc(C(=O)N(C)C)c(Cl)c2)nn1	·	·	-46.2*	·	?
Cc1ccc(-c2cn3c(n2)sc2cc(C(=O)NCCCN4CCCCCC4)ccc23)cc1	?	·	-0.4	?	·
Cc1ccccc1CN1C(=O)c2ccccc2Sc2ccc(C(=O)O)cc21	2.0%	·	31.9	0.5%	·
Cn1ncc2c(C(=O)Nc3ccnc(Cl)c3)cc(-c3ccc(C(F)(F)F)cc3)nc21	·	·	-10.5	·	·
CNS(=O)(=O)c1ccc(C2CC(=O)Nc3cc(O)c(OC)cc32)cc1 (stereo not given)	-8.0%	?	0.9	-10.3%	·
O=C1c2ccccc2C(=O)c2c1ccc(O)c2O	-1.8%[23.9 µM]	?	-26.9*	-23.9%[25.6 µM]	3.66µM*
CN1CCc2cc(O)c(O)cc2C(c2ccccc2)C1 (stereo not given)	-6.8%	?	·	-12.7%	·
CC(C)CN(CCNC(=O)c1cn(C)c2ccc(S(=O)(=O)N3CCCC3)cc2c1=O)CC(C)C	-16.8%	·	29.0	32.1%	-7.6%
O=C(Nc1ccc(OC(F)(F)F)cc1)N1CCOC[C@H](Oc2ccccc2)C1	-18.0%[87.6 µM]	-2.1%[88.5 µM]	4.8	?	·
COc1ccc(CN2C[C@H]3CN(Cc4c[nH]c5ccccc45)CCN3C2=O)cc1	-7.3%[87.6 µM]	3.0%[88.5 µM]	-12.5	-20.7%[87.6 µM]	·
COC(=O)c1ccc(NC(=O)CN(C)S(=O)(=O)c2ccc(Br)s2)cc1	-3.6%	·	-45.1*	-27.6%	?
COc1cc(C2CC(=O)Oc3c2c(=O)[nH]c2ccccc32)cc(OC)c1OC (stereo not given)	5.2%	·	-13.9	17.1%	·
CCCN1CCCCC12Cc1ccccc1CN(C(=O)c1c(C)noc1C)C2 (stereo not given)	-1.5%	i	-15.5	1.8%	·
COC(=O)c1ccccc1NC(=O)c1sc2nc(C)cc(C)c2c1NC(=O)c1ccccc1OC	7.8%	·	-29.9*	-21.2%	8.4%
Cc1cc(C)cc(NC(=O)CSc2nccn2-c2ccccc2)c1	7.0%	·	21.2	-6.4%	·
CN(C)c1ccc(NC(=S)N[C@H]2CO[C@H]3[C@@H]2OC[C@H]3OC(=O)Nc2cccc3ccccc23)cc1	-0.9%	8.91µM*	4.0	83.6%	·
Cc1ccc(Nc2ccnc(N3CCC(NC(=O)c4ccccc4Cl)CC3)n2)cc1	-16.5%	0.2%	-11.9	12.7%	·
CC[C@H](C)[C@H](N)C(=O)N1CCC2(CCC(=O)N(Cc3ccccc3)C2)CC1	?	3.4%[11.5 µM]	-39.3*	-7.2%	-6.2%
Cc1cc(C)c(CNC(=O)c2cc(-c3cccnc3)cc3c2OCCN3C)c(=O)[nH]1	-11.6%[87.6 µM]	4.6%[88.5 µM]	-28.1*	16.8%[87.6 µM]	-29.7%
